Where “and” joins values, the source holds several entries; their conditions need not be identical. Equal values may be shown once. Inconclusive results are not listed. A call without a number means that no potency is given here. Calls of active or inactive are those of the source. The call rests on the fitted dose curve; in most records, active means well fitted curve in the direction sought with a large enough effect; inconclusive means small, poorly fitted or top-dose-only effect, or another doubt; inactive means no such curve, though single readings can be large; an effect the other way counts as inactive or inconclusive.
Legend:
[1] = Primary qHTS for inhibitors of nuclear receptor binding SET domain protein 2 (NSD2) in an isogenic RCH-ACV NSD2 p.E1099K mutant (9B) (AID 1645876); further: nearly all actives have a fitted effect of over 70% in size; further: potency means the concentration at half of the fitted maximal effect
[2] = Primary qHTS for inhibitors of nuclear receptor binding SET domain protein 2 (NSD2) in an RCH-ACV wild type WT cells (2C) (AID 1645877); further: nearly all actives have a fitted effect of over 70% in size; further: potency means the concentration at half of the fitted maximal effect
[3] = biological target: Glutathione peroxidase 1 (Homo sapiens) (UniProt P07203); assay: Primary qHTS Assay for Inhibitors of Recombinant Selenoprotein Glutathione Peroxidase 1 (GPX1) (AID 1845191); further: nearly all actives have a fitted effect of over 65% in size
Chain of Glutathione peroxidase 1 (Homo sapiens) (P07203 whole entry, looked up): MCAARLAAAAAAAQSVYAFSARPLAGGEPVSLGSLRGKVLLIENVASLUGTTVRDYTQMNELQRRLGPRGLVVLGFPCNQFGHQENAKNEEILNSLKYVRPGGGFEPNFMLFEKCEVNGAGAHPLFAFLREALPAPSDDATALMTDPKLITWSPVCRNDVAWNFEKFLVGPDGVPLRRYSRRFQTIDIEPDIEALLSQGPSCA
Method in brief: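 GR-coupled assay: compounds preincubated 30 min at room temperature with GPX1, then reaction started with CHP; final 10 nM GPX1, 1 mM GSH, 0.5 mM CHP, 0.5 mM NADPH, 100 nM GR, 0.01% BSA, pH 7.5 Tris buffer. NADPH fluorescence (340/450 nm) read at 0 and 15 min.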

[4] = biological target: Phospholipid hydroperoxide glutathione peroxidase GPX4 (Homo sapiens) (UniProt P36969); assay: Primary qHTS Assay for Inhibitors of Recombinant Selenoprotein Glutathione Peroxidase 4 (GPX4) (AID 1845192); further: nearly all actives have a fitted effect of over 65% in size
Chain of Phospholipid hydroperoxide glutathione peroxidase GPX4 (Homo sapiens) (P36969 whole entry, looked up): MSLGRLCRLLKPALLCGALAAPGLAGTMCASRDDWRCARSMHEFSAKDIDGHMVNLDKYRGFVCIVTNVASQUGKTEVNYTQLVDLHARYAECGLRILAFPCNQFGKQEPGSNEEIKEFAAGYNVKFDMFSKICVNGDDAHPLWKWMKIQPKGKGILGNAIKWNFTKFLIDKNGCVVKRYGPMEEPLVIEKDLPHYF
Method in brief: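 GR-coupled assay: recombinant GPX4 preincubated 30 min with compound at room temperature; final 200 nM GPX4, 1 mM GSH, 0.5 mM cumene hydroperoxide, 0.5 mM NADPH, 100 nM GR, 0.01% BSA, pH 7.5 Tris. NADPH fluorescence (340/450 nm) read at 0 and 15 min.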

Compound: O=C(Oc1ccccc1)c1ccccc1O
- Potency [1]: inactive
- Potency [2]: inactive
- Potency [3]: inactive
- Potency [4]: inactive

Compound: CCn1ccc(NS(=O)(=O)c2ccc(N)cc2)nc1=O
- Potency [1]: inactive
- Potency [2]: inactive
- Potency [3]: inactive
- Potency [4]: inactive

Compound: O=[N+]([O-])c1nccn1CO[C@@H](CO)[C@H](O)CO
- Potency [1]: inactive
- Potency [2]: inactive
- Potency [3]: inactive

Compound: CCCc1c2oc(C(=O)O)cc(=O)c2cc2c(=O)cc(C(=O)O)n(CC)c12
- Potency [1]: inactive
- Potency [2]: inactive
- Potency [3]: inactive

Compound: O=C(CO)[C@@H](O)[C@H](O)[C@@H](O)CO
- Potency [1]: inactive
- Potency [2]: inactive
- Potency [3]: inactive
- Potency [4]: inactive

Compound: CCOc1c(N2CCOCC2)cnn(C)c1=O
- Potency [1]: inactive
- Potency [2]: inactive
- Potency [3]: inactive
- Potency [4]: inactive

Compound: O=C(O)c1ccccc1S
- Potency [1]: inactive
- Potency [2]: inactive
- Potency [3]: inactive
- Potency [4]: inactive

Compound: CC(=O)N[C@@H](CCC(N)=O)C(=O)O
- Potency [1]: inactive
- Potency [2]: inactive
- Potency [3]: inactive
- Potency [4]: inactive

Compound: O=[N+]([O-])c1cncn1CCN1CCOCC1
- Potency [1]: inactive
- Potency [2]: inactive
- Potency [3]: inactive
- Potency [4]: inactive

Compound: CCN1CCN(C(=O)N[C@@H](C(=O)N[C@@H]2C(=O)N3[C@@H]2SC(C)(C)[C@H]3C(=O)O)c2ccccc2)C(=O)C1=O
- Potency [1]: inactive
- Potency [2]: inactive
- Potency [3]: inactive
- Potency [4]: inactive

Compound: CCC(C(=O)OCCN1CCOC(c2ccccc2)C1C)c1ccccc1 (centres undefined)
- Potency [1]: inactive
- Potency [2]: inactive
- Potency [3]: inactive
- Potency [4]: inactive

Compound: OC1(c2ccc(Cl)c(C(F)(F)F)c2)CCN(CCCC(c2ccc(F)cc2)c2ccc(F)cc2)CC1
- Potency [1]: 4.22 µM (active) and 3.25 µM (active)
- Potency [2]: 4.73 µM (active) and 4.59 µM (active)
- Potency [3]: inactive
- Potency [4]: inactive

Compound: Cc1ccccc1N1CCN(CCc2nnc3n2CCCC3)CC1
- Potency [1]: inactive
- Potency [2]: inactive
- Potency [3]: inactive
- Potency [4]: inactive

Compound: CN(C)C(=O)CNC(=O)Cc1ccccc1
- Potency [1]: inactive
- Potency [2]: inactive
- Potency [3]: inactive
- Potency [4]: inactive

From PubChem BioAssay (NCATS)
